Screening results as filed in PubChem BioAssay.
RORg inh: blocks mouse ROR gamma transcriptional activity; Drosophila S2 Gal4-RORgamma UAS-luciferase reporter, 20 h; Potency, µM (top dose mostly 53.6 µM), without a hit: at the highest dose activity change, negative = inhibition, usual class: inhibitors; 310,000 tested, 5.4% active; further: potency means the concentration at half of the fitted maximal effect; nearly all actives have a fitted effect of over 60% in size
Target sequence (P51450 whole entry, looked up, the tested form may be a part): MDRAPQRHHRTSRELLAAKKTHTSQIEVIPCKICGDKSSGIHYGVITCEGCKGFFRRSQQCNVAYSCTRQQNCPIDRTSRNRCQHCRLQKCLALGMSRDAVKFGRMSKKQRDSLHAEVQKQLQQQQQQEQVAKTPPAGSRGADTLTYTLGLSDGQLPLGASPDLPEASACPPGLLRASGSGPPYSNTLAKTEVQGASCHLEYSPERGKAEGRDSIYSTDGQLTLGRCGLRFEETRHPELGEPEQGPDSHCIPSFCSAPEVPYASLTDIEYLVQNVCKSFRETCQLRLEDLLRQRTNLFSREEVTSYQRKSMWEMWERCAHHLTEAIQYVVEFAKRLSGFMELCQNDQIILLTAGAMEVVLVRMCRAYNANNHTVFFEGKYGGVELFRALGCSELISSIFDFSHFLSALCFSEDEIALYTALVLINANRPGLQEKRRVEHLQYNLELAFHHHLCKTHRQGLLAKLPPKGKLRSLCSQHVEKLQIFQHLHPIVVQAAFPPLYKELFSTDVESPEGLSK
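Drosophila Schneider cells stably carrying a metallothionein-driven Gal4 DBD–ROR gamma fusion and a UAS-Photinus luciferase reporter were exposed to compound for 1 hr, then induced with copper sulfate (700 uM final) for 20 hr at ambient temperature before luminescence reading.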
ELG1 DNA repair: ELG1-dependent DNA repair inhibition; HEK293T ELG1-luciferase reporter, luminescence, 16 h; DNA damage induced by 5-fluorouridine; Potency, µM (titrated, usually from 46.1 µM), without a hit: at the top dose activity change, negative = inhibition, actives largely listed as inhibitors; 330,000 tested, 2.3% active; AID 504467; further: potency means the concentration at half of the fitted maximal effect; nearly all actives have a fitted effect of over 55% in size
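Luminescence from the luciferase reporter, measured 30 min after ONE-Glo reagent at room temperature, was the read-out. Beforehand, 2,000 cells per well were exposed for 16 hr at 37 °C to 5-fluorouridine together with compound or vehicle.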
IL-1B inflam inh: inhibitors of inflammasome signaling (IL-1 beta secretion); THP-1 LPS/ATP IL-1B secretion, AlphaLISA, 16 h; hits give low values; activity change, % at 57.5 µM; 360,000 tested, 4.7% active; AID 743279; in the data active means activity change below about -50%; inconclusive means mostly about -30% to -49%
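Secreted IL-1B measured by AlphaLISA bead assay after 16 h compound exposure of THP-1 cells; compounds (final up to 57.5 uM) added 1 h before LPS (250 ng/mL) and ATP (1.25 mM) stimulation; lower signal means less secretion.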
TDP1 cell noCPT: qHTS for Inhibitors of human tyrosyl-DNA phosphodiesterase 1 (TDP1): qHTS in cells in absence of CPT; DT40 Tdp1-/- hTDP1 cells, no CPT, ATP luminescence, 48 h; 420,000 tested, 15% active; Potency, µM (highest dose often 46.2 µM), for inactives: at the highest dose activity change, negative = growth inhibition, actives largely listed as inhibitors; further: potency means the concentration at half of the fitted maximal effect; nearly all actives have a fitted effect of over 55% in size
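Camptothecin absent (DMSO only). Human TDP1-complemented DT40 knockout cells, 400 cells/well, 37 °C for minimum 48 hr; ATP measured via CellTiter-Glo, 30 min dark incubation, luminescence.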
TDP1 cell CPT: growth inhibition of DT40 Tdp1-/-;hTDP1 cells with camptothecin (screen for TDP1 inhibitors). AID 686979. 420,000 tested, 12% active. chicken DT40 Tdp1-/-;hTDP1 cells + 20 nM CPT, ATP luminescence, 48 h. Potency, µM (top dose mostly 46.2 µM), without a hit: top-dose activity change, negative = growth inhibition, actives largely listed as inhibitors; further: potency means the concentration at half of the fitted maximal effect; nearly all actives have a fitted effect of over 55% in size
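Chicken DT40 Tdp1-/- cells complemented with human TDP1, 400 cells/well, exposed to compounds plus 20 nM camptothecin for at least 48 h at 37 C; viability read as ATP content by CellTiter-Glo luminescence.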
VP16 counter: counter-screen for ROR gamma inhibitors: Gal4-VP16 reporter; Potency, µM (titrated, usually from 53.6 µM), for inactives: at the highest dose activity, negative = inhibition, hits mostly inhibitors; Drosophila S2 Gal4-VP16 UAS-luciferase, luminescence, 20 h; 310,000 tested, 3.5% active;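 further: Gal4-VP16 expression switched on by copper sulfate through the metallothionein promoter; potency means the concentration at half of the fitted maximal effect; nearly all actives have a fitted effect of over 50% in size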
Numbers without * were called inactive; i = inactive; ? = inconclusive; · = no result shown; ! = a repeat was not active; [ ] = dose if it differs, or a comment. A selection: hits, their analogues and other compounds. The true share with any hit is near 21%. Unless noted, the call rests on the fitted dose curve; in most records, active means well fitted curve in the direction sought with a large enough effect; inconclusive means small, poorly fitted or top-dose-only effect, or another doubt; inactive means no such curve, though single readings can be large; an effect the other way counts as inactive or inconclusive. On the % scale 0 is the no-effect control and ±100 the full control effect.

SMILES	RORg inh	ELG1 DNA repair	IL-1B inflam inh	TDP1 cell noCPT	TDP1 cell CPT	VP16 counter
COc1ccc(NC2CCCN(C(=O)COc3ccc(Cl)cc3C)C2)cc1OC (stereo unspecified)	11%	-13%	i	26µM*	23µM*	?
COc1ccc(O[C@H]2C=C[C@@H](c3ccccc3)O[C@@H]2CON=C(C)C)cc1	8%[10 µM]	·	·	·	·	-4%[10 µM]
COc1ccc(-c2nc3cnc(Nc4cccc(OC)c4)nc3n(C)c2=O)cc1	-24%	·	·	?	?	?
CCOC(=O)N1CCC(NC(=O)c2oc3c(C)c(C)ccc3c2C)CC1	·	·	-15	?	21µM*	·
COc1ccc(CCN2C(=O)COc3ccccc3C2C(=O)Nc2c(C)cccc2C)cc1OC (stereo unspecified)	·	·	32	-30%	-1%	·
COc1ccc(-c2noc(CCC(=O)N3CCN(c4cccc(C(F)(F)F)c4)CC3)n2)cc1	?	?	?	23µM*	?	?
CC[C@@H]1/C=C(\C)C[C@H](C)C[C@H](OC)[C@H]2O[C@@](O)(C(=O)C(=O)N3CCCC[C@H]3C(=O)O[C@H](/C(C)=C/[C@@H]3CC[C@@H](O)[C@H](OC)C3)[C@H](C)[C@@H](O)CC1=O)[C@H](C)C[C@@H]2OC	18%	·	·	·	·	?
CCCCNC(=S)Nc1cc(S(=O)(=O)N2CCCCC2)ccc1C	5.6µM*	-4%	2	1%	-1%	10µM*
CCOC(=O)C1=CCC(C(C)(C)C)N(S(=O)(=O)c2ccc(C)cc2)C1 (stereo unspecified)	·	·	59	?	?	·
Cc1cc(O)c(C(=O)/C=C/c2cccc([N+](=O)[O-])c2)c(=O)o1	-2%	1%	-3	?	?	-8%
Cc1ccccc1-c1nc(CS(=O)(=O)CC(=O)NCc2ccco2)c(C)o1	0%	1%	-1	17%	-17%	16%
Cc1ccc(C(=O)N2CCCCC2CCN2CCCCC2)cc1 (stereo unspecified)	·	·	·	-3%	5%	·
CCCCn1nnnc1C(c1cc2ccccc2o1)N1CCN(c2ncccc2C#N)CC1 (stereo unspecified)	·	·	-3	18µM*	?	·
CC(/C=N/NC(=O)CSc1nnc(SCc2ccccc2)s1)=C\c1ccco1	8%	3%	17	-2%	-7%	?
CC(=O)c1cccc(NC2c3ccccc3C(=O)N2Cc2ccc3c(c2)OCO3)c1 (stereo unspecified)	51%	?	-10	21µM*	?	5%
CN(C)CCNC(=S)Nc1ccc(Cl)cc1Cl	-21%	?	-7	3%	-8%	4%
CCOc1ccccc1C(=O)N(Cc1ccccc1)Cc1cc2cc3c(cc2[nH]c1=O)OCCO3	·	·	4	23µM*	26µM*	·
CC(=O)OC1CC(C)OC(C)O1 (stereo unspecified)	4%	·	·	·	·	-3%
CN(Cc1ccccc1)c1nccn2ccnc12	·	·	41	?	?	·
CCCc1[nH][nH]c(=O)c1C(c1ccc(Cl)cc1)C(C#N)C#N (stereo unspecified)	-12%	-11%	-83*	-23%	-12%	-26%
CCN(CC)c1ccc(/C=C(/C#N)C(=O)NC(C)C)o1	24%	?	26	-7%	9%	-8%
O=C(N/N=C/c1ccc2nccnc2c1)c1cccc([N+](=O)[O-])c1	-2%	8%	51	-10%	3%	-12%
Cc1ccc(-n2nnnc2SCn2nnc3ccccc3c2=O)cc1	?	?	-5	13µM*	?	?
Fc1cccc2sc(N3CCOCC3)nc12	43%	?	-12	-19%	19%	22%
CCN1/C(=C/C(C)=O)Sc2ccc(OC)cc21	28%	-13%	1	13µM*	7.1µM*!	-2%
CCOc1ccccc1NC(=O)c1ccc(Cl)c(NC(=O)CC(c2ccccc2)c2ccccc2)c1	-13%	-9%	10	?	18µM*	4%
O=c1cc(-c2cccc(O)c2O)oc2ccccc12	-36%	·	·	?	?	-15%
